Sampled rows, rich in hits. Any-hit rate of the full collection: about 3.8%.
aDG glyco act – increases alpha dystroglycan glycosylation; Pro5-aDG cells, alpha-DG glycosylation AlphaScreen (IIH6); 0% Pro5, 100% B10-LARGE cell signal; activation, % at 10 µM; 0.22% of 360,000 active;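 active = activation of at least 8% versus controls, or a plate z-score of at least 8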;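 also: Pro5 are CHO cells carrying HIG-tagged alpha-DG that lacks glycosylation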
Cardio protect – modulators protecting cardiomyocytes from myocardial damage; H9c2 cardiomyocytes, H2O2 injury protection, ATPLite, 2 h; protection from H2O2 cell death, % at 20 µM; 0.63% of 360,000 active; AID 588492;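 active = compounds giving at least 50% protection of heart cells from peroxide-induced death in the single-dose screen, raw or plate-pattern-corrected value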
Mot1-301 SUMO – blocks SUMOylation pathway, rescuing yeast Mot1-301 growth. S. cerevisiae Mot1-301 growth rescue, ATP luminescence, 38.5C; percent above DMSO median, 100 means doubled. 1% of 320,000 active. growth rescue, % at 18.8 µM;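 active = every valid replicate shows activation above 250% relative to neutral control wells; inactive = the rest, any valid replicate at or below 250%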
MPTP inh – inhibitors of mitochondrial permeability transition pore | isolated mouse mitochondria, Ca2+ swelling absorbance, 30 min | inhibition, % at 10 µM | 1.4% of 360,000 active;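 active = inhibition of 50% or more, scaled per plate between neutral and stimulator controls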
FAS TE block – inhibitors of human fatty acid synthase thioesterase domain; inhibition, % at 15 µM; 0.67% of 360,000 active; recombinant FAS-TE, OMFH fluorogenic substrate, fluorescence endpoint; P49327;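 active = compounds whose normalised, plate-corrected inhibition of enzyme fluorescence in the single-dose primary screen is 50% or more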
CR mimetic SO – lowers age-related superoxide in aged yeast cells; 0.18% of 330,000 active; superoxide response (% of plate mean), % at 10 µM; S. cerevisiae aged cells, superoxide DHE fluorescence; stronger effect = lower value;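 active = superoxide response under a set limit, about three screen SD below normal, cut at about 65% in these data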;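 also: yeast aged for seven days with compound at 30 °C before DHE staining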
MPTP counter – Rhodamine 123 counter-screen of mitochondrial pore hits | isolated mitochondria, membrane potential, Rhodamine 123 fluorescence | 78% of 5,000 active | inhibition, % at 10 µM | shares compounds with MPTP inh; in the data active = inhibition above about 22%
MPTP abs DR – dose response confirmation of mitochondrial permeability transition pore inhibitors | isolated mitochondria swelling, absorbance | shares compounds with MPTP inh | 58% of 780 active | IC50, µM; in the data active = IC50 below about 20 µM
MPTP counter DR – counter-screen for mitochondrial permeability transition pore inhibitors, dose response; shares compounds with MPTP inh; isolated mitochondria counterscreen, fluorescence read-out; IC50, µM; 49% of 780 active; in the data active = IC50 below about 80 µM
aDG conf – alpha-DG glycosylation activation, confirmation; shares compounds with aDG glyco act; Pro5-aDG cells, IIH6 AlphaLISA; scaled to LARGE-overexpressing B10 cells as 100%; activation, % at 10 µM (by protocol); 17% of 600 active; AID 651671;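 active = activation of at least 7% in one or more replicates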;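 also: cells exposed to compound for two days before detection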
Of the large screens only hits and unclear results are named; the others gave an inactive call (follow-up assays come after a bar, where shown); ! = not active in a repeat.

COC(=O)C1=C(c2ccc(F)cc2OCc2ccccc2)C[C@@H]2CC[C@H]1N2C(=O)NCc1ccc(C)cc1	none
Cc1ccc2c(c1)CC1(CN2C)C(=O)NC(=O)N(CCC2=CCCCC2)C1=O (centres undefined)	none
Cc1ccc(C[n+]2c(-c3ccc(C)cc3)cc(-c3ccc(C)cc3)cc2-c2ccc(C)cc2)cc1	Mot1-301 SUMO 280.2, MPTP inh 92.7 | MPTP counter 115.9
CNCCC(Oc1ccc(C(F)(F)F)cc1)c1ccccc1 (centres undefined)	none (no result: MPTP inh)
CN1C(=O)/C(=C\c2ccc(N3CCCCCC3)cc2)C(=O)NC1=S	MPTP inh 71.4 | MPTP counter inactive | MPTP abs DR inactive | MPTP counter DR 57.3
CC(N)Cc1c[nH]c2ccc(OCc3cccs3)cc12 (centres undefined)	MPTP inh 82.4 | MPTP counter inactive | MPTP abs DR 9.77 | MPTP counter DR inactive
COC(=O)C1=C(c2ccc(C(C)=O)cc2)C[C@@H]2CC[C@H]1N2C(=O)NC1CCCCC1	aDG glyco act 7.3 | aDG conf inactive
O=C(Nc1cccc(C(F)(F)F)c1)OC1CN2CCC1CC2 (centres undefined)	none
COc1ccc(N2CCN(CCCN)CC2)cc1	MPTP inh 69.9 | MPTP counter inactive | MPTP abs DR inactive | MPTP counter DR inactive
CCN(CC)S(=O)(=O)c1ccc(C)c(NCC(=O)Nc2ccc(C#N)c(Cl)c2)c1	MPTP inh 77.2 | MPTP counter 87.1
O=c1[nH]c2ccccc2n1C1CCN(CCCC(c2ccc(F)cc2)c2ccc(F)cc2)CC1	MPTP inh 88.5 | MPTP counter inactive
Cc1nc2cc(OC(=O)N(C)Cc3cccc(-c4ccncc4)c3)ccc2s1	none (no result: Cardio protect, Mot1-301 SUMO, CR mimetic SO)
CSc1ccc(C(=O)C2CCCN(Cc3cc4ccccc4[nH]3)C2)cc1 (centres undefined)	MPTP inh 57.6 | MPTP counter inactive | MPTP abs DR 5.89 | MPTP counter DR 25
CC1COC2N=C(N[N+](=O)[O-])NC2O1 (centres undefined)	none
CCC1(c2ccc(N)cc2)CCC(=O)NC1=O (centres undefined)	aDG glyco act 11.8 | aDG conf inactive
O=C(NCc1cccnc1)Nc1ccc([N+](=O)[O-])cc1	MPTP inh 66.2 | MPTP counter 96.2
Oc1ccc(C2NCc3ccccc3-n3cccc32)cc1Cl (centres undefined)	MPTP inh 83.9! | MPTP counter inactive | MPTP abs DR inactive | MPTP counter DR inactive
O=C(O)c1sc2cc(Cl)ccc2c1Cl	none (no result: aDG glyco act, Cardio protect, MPTP inh, FAS TE block)
OC(c1cccc(Cl)c1)(c1cccc(Cl)c1)C1CN2CCC1CC2 (centres undefined)	MPTP inh 71.9 | MPTP counter inactive
CC1CCCCN1C(=O)c1ccc(N2CC3CC(C2)c2cccc(=O)n2C3)c([N+](=O)[O-])c1 (centres undefined)	none
CCCCCCCSc1cc(OC)c(CCN(C)C)cc1OC	MPTP inh 103.2 | MPTP counter inactive
COC(=O)C1=C(c2ccc3ccccc3c2)C[C@@H]2CC[C@H]1N2C(=O)NC1CCCCC1	none
Cc1cc(O)c2c3c(c(=O)oc2c1)CCC(C)C3 (centres undefined)	MPTP inh 57.1 | MPTP counter 88.6
CC1CCC2[C@@H](C)C(=O)OC3O[C@]4(C)CCC1C32OO4 (some centres undefined)	aDG glyco act 2.6 | aDG conf inactive
CC(N)Cc1c[nH]c2ccc(O)cc12 (centres undefined)	none (no result: Mot1-301 SUMO, CR mimetic SO)
CCC(COC(=O)NC)NC(=O)Oc1cccc(C)c1 (centres undefined)	none
CCCNC(=O)Cn1cnc2sc(C(=O)N3CCC4(CC3)OCCO4)c(C)c2c1=O	aDG glyco act 13.6 | aDG conf inactive
CCCCCSc1cc(OC)c(CCN)cc1OC	MPTP inh 96.7 | MPTP counter inactive | MPTP abs DR 3.44 | MPTP counter DR 77.3
COc1cc(OC)c(OC)cc1CN1CCN(C(=O)Cc2ccccc2)CC1	none
CC(C)(C)N1CC(C(=O)c2ccccc2)C1c1ccccc1 (centres undefined)	none (no result: Mot1-301 SUMO, CR mimetic SO)
CCCCN1C(=O)/C(=C/c2ccc(N3CCCCCC3)cc2)C(=O)NC1=S	none (no result: aDG glyco act, Cardio protect, MPTP inh, FAS TE block)
CNCC[C@H](Oc1cccc2ccccc12)c1cccs1	MPTP inh 93.5 | MPTP counter inactive | MPTP abs DR 3.85 | MPTP counter DR 67.9
O=C1CC(N2CCC(n3c(=O)[nH]c4ccccc43)CC2)C(=O)N1c1ccc(F)cc1 (centres undefined)	none

Screening data: PubChem BioAssay, several laboratories
